The panel holds about 83,000 compounds, 20% with a hit somewhere; the sample as a whole holds those more often.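 Plates (96-well) were seeded with cells, treated with compound at one concentration, and incubated for 48 hours before percent growth was determined.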 Values without a mark were called inactive. Active and inactive are the calls of the source. Rule for the calls: active = growth percent below 10; inactive = the rest.
Each compound was assayed on HL-60(TB) leukemia (assay: NCI-60 one-dose screen, 48 h (100 = growth as untreated, 0 = no growth, -100 = all killed)). Conditions: 10 µM unless noted.

Compound | growth
Oc1ccc(O)cc1 | 48.4%
CCN(CC)c1ccc(/C=C/c2cc(C)c3ccccc3n2)cc1 | 59.1%
N#Cc1c(-c2cccc(Cl)c2)cc(-c2cccc(Cl)c2)[nH]c1=O | -11.9% (active)
N#Cc1c(-c2ccccc2)cc(-c2ccc(Nc3nc(Nc4ccc(F)cc4)nc(Nc4ccc(F)cc4)n3)cc2)nc1N | 14.2%
CCc1nc2ccccc2[nH]1 | 105%
ClC(Cl)(Cl)c1nc2nccnc2[nH]1 | 103%
CC1(C)OC2C(CO)OC(n3ccc(=O)[nH]c3=O)C2O1 (stereo not given) | 105%
CS(=O)(=O)c1ccc(-c2cnc3ccc(-c4cccc(S(C)(=O)=O)c4)nn23)cc1 | 16.6%
CCOC(=O)c1c[nH][nH]c1=O | 110%
CCOC(=O)c1cc(C#N)n2ncc3ccccc3c12 | 105%
NN=C(c1ccc(Cl)cc1)c1ccc(Cl)cc1 | 131%
CCN(CC)CCCN1C(=O)c2c(c(C)c3c(oc4cc(OC)ccc43)c2C)C1=O | 95%
N#CC(C#N)N=Nc1ccc(Cl)cc1Cl | 53%
O=C(COc1ccc(/C=C2\Cc3ccccc3C2=O)cc1)c1ccc(Cl)cc1 | 118%
Cn1c(I)c(C#C[Si](C)(C)C)c(=O)[nH]c1=O | -67.8% (active)
CCCCCc1ccnc(CC(=O)c2ccc(OC)cc2)c1 | 110%
Fc1cccc(F)c1C#Cc1ccc2cccnc2c1 | 74.6%
C/C(=N\Nc1cc(C)c2cc(C)ccc2n1)c1ccccn1 | -54.9% (active)
N=C(N)c1ccc(-c2ccc(-c3ccc(Cl)cc3)o2)nc1 | 110%
Clc1ccc(Cc2nc3ccccc3s2)cc1 | 98.6%

Compound | growth
C[C@]1(O)CC(=O)[C@]2(O)C3=C(C=C[C@]2(O)C1)C(=O)c1c(O)cccc1C3=O | -43.8% (active)
CCOC(=O)C1=C(C)N2C(=NC3=C(CCCC/C3=C\c3ccccc3)C2c2ccccc2)S1 (stereo not given) | 101%
Clc1ccc2c(NCCN3CCN(c4ccnc(N5CCCC5)n4)CC3)ccnc2c1 | 37.4%
O=C1NC(=O)c2c1c1c3ccccc3[nH]c1c1oc3cc(Br)ccc3c21 | 104%
Cc1nc2ccccc2n1CC1C(=O)NC(=O)NC1=O | 102%
CCc1ccc(C(c2ccc(CC)cc2)C(Cl)(Cl)CCl)cc1 | 77.2%
COc1cccc(NCc2nnc(Nc3ccc(Cl)cc3)c3ccccc23)c1 | -27.1% (active)
CC(=O)N1N=C2N(Cc3ccccc3)C(=O)c3c(sc4c3CCCC4)N2C1c1cn(-c2ccccc2)nc1-c1ccc(Cl)cc1 (stereo not given) | 88.5%
C=C(C)[C@@H]1CC[C@]2(C(=O)NCCCO)CC[C@]3(C)[C@H](CC[C@@H]4[C@@]5(C)CCCNC(C)(C)[C@@H]5CC[C@]43C)[C@@H]12 | 34.1%
Cc1c2c(cn1Cc1ccccc1)CCc1cn(C)nc1-2 | 63.4%
CCN(CC)CCC(CNc1ccnc2cc(Cl)ccc12)c1ccc(Cl)cc1 (stereo not given) | -53.9% (active)
Cc1ccc(-c2nc3nc(-c4ccc(Cl)cc4)nc(N4CCCNCC4)c3o2)cc1 | -67.6% (active)
Nc1n[nH]c(=S)n1-c1ccc(Cl)cc1 | 82.6%
O=C(Nc1ccncc1)C(=O)c1cn(S(=O)(=O)c2ccc(Cl)cc2)c2ccccc12 | 18.3%
Cc1cc(NCc2cc(Nc3ccnc4cc(Cl)ccc34)ccc2F)nc(N2CCOCC2)n1 | -52.7% (active)
O=C(Nc1ncc(Cc2cc(C(F)(F)F)ccc2Cl)s1)c1cccs1 | 30.6%
COc1ccccc1-n1c(-c2ccc(O)cc2C)cn2c3c(=O)[nH]c(=O)n(C)c3nc12 | 79.9%
COc1ccc(-c2cc(-c3ccc(Nc4nc(Nc5ccccc5)nc(Nc5ccc(Cl)cc5)n4)cc3)nc(N)c2C#N)cc1 | 33.1%
C=C1CC[C@@H]2[C@](C)(COC(C)=O)[C@H](OC(C)=O)CC[C@@]2(C)[C@@H]1CC(Nc1ccc(S(=O)(=O)Nc2nccc(C)n2)cc1)C1=CCOC1=O (stereo not given in full) | -17.3% (active)
COc1ccc(Nc2ccc3ccccc3c2)cc1 | 91.3%

Source: PubChem BioAssay (NCI)
